We go through six molecules from PubChem BioAssay (EPA / NIEHS).

Results filed as inconclusive are left out. Active and inactive are the calls of the source. The calls were made as follows, unless noted: active = hit-call score of the fitted dose curve at least 0.9, where 1 is the maximum; inactive = score below 0.9.

Assay [1] concerns the target Paired box protein Pax-6 (Homo sapiens) (UniProt P26367). Description: ATG_Pax6_CIS: Attagene CIS-FACTORIAL HepG2 Assay for human Paired Box 6 (PAX6) (AID 2282956). As to conditions: HepG2 CIS-FACTORIAL PAX6 reporter transcription, RNA readout; actives raise or lower the signal. An outline of the steps: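 Read-out is reporter transcript level, measured by RT-PCR with fluorescent primer extension and capillary electrophoresis after 24 h dosing of transfected HepG2 cells. Activity in either direction fitted relative to DMSO control.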

Assay [2] can be described thus: ATG_PXRE_CIS: Attagene CIS-FACTORIAL HepG2 Assay for human Pregnane X Receptor Element (PXRE) (AID 2282957). As to conditions: HepG2 Attagene CIS-FACTORIAL PXRE reporter, mRNA; actives raise or lower the signal. The method, boiled down:
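Endogenous transcription factor activity in HepG2 was gauged through induction of reporter mRNA driven by a cis-regulating promoter element, sampled 24 h post-treatment. Activity was fitted in both directions against DMSO negative control.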

A short description of assay [3]: ATG_RORE_CIS: Attagene CIS-FACTORIAL HepG2 Assay for human RAR-related Orphan Receptor Element (RORE) (AID 2282959). Conditions: HepG2 Attagene cis-factorial RORE reporter, mRNA; actives raise or lower the signal. An outline of the steps: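 Readout: fluorescent reporter mRNA by RT-PCR plus capillary electrophoresis, 24 h after dosing transfected HepG2 cells. Endogenous transcription factor activity on a cis promoter element is measured. Gain or loss of signal fitted against DMSO.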

Assay [4] in a line: ATG_Sox_CIS: Attagene CIS-FACTORIAL HepG2 Assay for human SRY-box transcription factor (SOX) (AID 2282960). Conditions: HepG2 Attagene cis-factorial SOX reporter, mRNA; actives raise or lower the signal. The method, boiled down: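 Read-out: fluorescent RT-PCR products of SOX1-linked reporter transcripts resolved by capillary electrophoresis, fitted bidirectionally against DMSO. Transiently transfected HepG2 cells, 24 h after chemical exposure, endogenous transcription factor activity.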

Assay [5] deals with Transcription factor Sp1 (Homo sapiens) (UniProt P08047). Briefly: ATG_Sp1_CIS: Attagene CIS-FACTORIAL HepG2 Assay for human Specificity Protein 1 (Sp1) (AID 2282961). Conditions: HepG2 Sp1 cis-reporter transcription, actives raise or lower the signal. The method, boiled down:
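Read-out: fluorescence of 6-FAM-labeled, HpaI-digested RT-PCR products separated by capillary electrophoresis. HepG2 cells carried transfected cis-element reporter units and were exposed to chemicals for 24 h; gain or loss of signal fitted relative to DMSO.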

Assay [6] is described as follows: ATG_SREBP_CIS: Attagene CIS-FACTORIAL HepG2 Assay for human Sterol Regulatory Element Binding (SREBP) (AID 2282962). Conditions: HepG2 Attagene cis-factorial SREBP reporter, mRNA; actives raise or lower the signal. An outline of the steps:
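Endogenous SREBP activity read as cis-element-driven reporter transcript in transiently transfected HepG2, 24 h post-dosing; quantified via RT-PCR plus capillary electrophoresis of fluorescent fragments. Gain or loss of signal fitted relative to DMSO baseline.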

In assay [7] the target is Signal transducer and activator of transcription 3 (Homo sapiens) (UniProt P40763). Briefly: ATG_STAT3_CIS: Attagene CIS-FACTORIAL HepG2 Assay for human Signal Transducer and Activator of Transcription 3 (STAT3) (AID 2282963). As to conditions: HepG2, Attagene cis-factorial STAT3 reporter transcription; actives raise or lower the signal. An outline of the steps:
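Cis-factorial format: endogenous transcription factors in HepG2 drive transfected reporter units. After 24 h treatment, reporter RNA was reverse-transcribed, amplified, FAM-labelled and HpaI-digested before CE analysis; activity scored in both directions against DMSO.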

Assay [8] is described as follows: ATG_TCF_b_cat_CIS: Attagene CIS-FACTORIAL HepG2 Assay for human T-Cell-Factor with beta-catenin (TCF/b-cat) (AID 2282965). As to conditions: HepG2 TCF/beta-catenin cis-reporter transcription, actives raise or lower the signal. The method, boiled down: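 Endogenous transcription factor activity is captured through cis-promoter reporter constructs transiently introduced into human HepG2 liver cells. Induced reporter mRNA is measured after 24 h and fitted bidirectionally relative to DMSO.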

A short description of assay [9]: ATG_TAL_CIS: Attagene CIS-FACTORIAL HepG2 Assay for human TAL Basal Promoter (AID 2282966).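 Also: background control endpoint measuring basal TAL promoter reporter mRNA not a specific factor.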 Conditions: HepG2 Attagene cis-factorial TAL promoter reporter; actives raise or lower the signal. The method, boiled down: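 Endogenous transcription-factor activity is sensed in HepG2 cells through transfected cis-promoter reporter constructs. After 24 h dosing, reporter transcripts are quantified by RT-PCR and capillary electrophoresis. Gain or loss of signal is fitted relative to DMSO.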

The nature of assay [10]: ATG_TGFb_CIS: Attagene CIS-FACTORIAL HepG2 Assay for human Transforming Growth Factor (TGF) (AID 2282967). As to conditions: HepG2 Attagene CIS TGFb reporter, mRNA transcription; actives raise or lower the signal. An outline of the steps:
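Transcript-level reporter readout: HepG2 transfectants, 24 h exposure, RNA to cDNA, reporter-specific PCR, fluorescent primer extension, capillary sizing against ROX standards. Gain- or loss-of-signal relative to DMSO.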

A short description of assay [11]: ATG_VDRE_CIS: Attagene CIS-FACTORIAL HepG2 Assay for human Vitamin D Receptor Element (VDRE) (AID 2282968). Conditions: HepG2 VDRE cis-reporter transcription, actives raise or lower the signal. An outline of the steps:
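Measures endogenous factor activity through cis-element-driven reporter transcripts in transiently transfected HepG2. Cells are treated 24 h; reporter mRNA is quantified by RT-PCR and capillary electrophoresis; fitting is bidirectional.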

In assay [12] the target is Nuclear receptor subfamily 1 group I member 3 (Homo sapiens) (UniProt Q14994). Description: ATG_CAR_TRANS: Attagene TRANS-FACTORIAL HepG2 Assay for human Constitutive Androstane Receptor (CAR) (AID 2282969; active = hit-call score of the fitted dose curve at least 0.9, where 1 is the maximum;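 also: activators raise reporter mRNA above DMSO so AC50 marks induction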). Conditions: HepG2 Attagene TRANS-FACTORIAL CAR reporter. The method, boiled down:
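Signal is reporter mRNA induction relative to DMSO, measured 24 h after dosing by RT-PCR with fluorescent primer extension and capillary electrophoresis. Human HepG2 liver cells carried transiently transfected chimeric NR-Gal4/GAL4-UAS reporter constructs.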

In assay [13] the target is X-box-binding protein 1 (Homo sapiens) (UniProt P17861). Briefly: ATG_Xbp1_CIS: Attagene CIS-FACTORIAL HepG2 Assay for human X-box Binding Protein 1 (XBP1) (AID 2282972). Conditions: HepG2 XBP1 cis-element reporter, Attagene multiplex; actives raise or lower the signal. The method, boiled down: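 Reporter transcripts were quantified by RT-PCR with fluorescent primer extension and capillary electrophoresis after 24 h chemical exposure. Cells: transiently transfected HepG2 carrying cis-regulated reporter constructs; data fitted bidirectionally relative to DMSO.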
Sequence of X-box-binding protein 1 (Homo sapiens) (P17861 whole entry, looked up): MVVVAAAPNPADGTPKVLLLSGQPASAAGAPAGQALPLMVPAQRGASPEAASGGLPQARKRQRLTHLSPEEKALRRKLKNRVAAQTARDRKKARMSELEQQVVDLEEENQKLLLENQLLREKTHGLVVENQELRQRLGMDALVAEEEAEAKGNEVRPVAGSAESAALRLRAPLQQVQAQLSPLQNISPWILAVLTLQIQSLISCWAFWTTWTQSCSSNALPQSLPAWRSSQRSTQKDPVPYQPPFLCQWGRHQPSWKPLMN

Assay [14] is described as follows: ATG_TA_CIS: Attagene CIS-FACTORIAL HepG2 Assay for human TA Basal Promoter (AID 2282964). Conditions: HepG2 Attagene CIS-factorial TA basal promoter reporter; actives raise or lower the signal. The method, boiled down:
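Multiplexed mRNA reporter assay, HepG2, 24 h. Reporter cDNA amplified, 6-FAM primer-extended, HpaI-cut, CE-sized; DMSO = negative control and baseline.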

Assay [15] deals with Estrogen receptor (Homo sapiens) (UniProt P03372). Briefly: ATG_ERa_TRANS: Attagene TRANS-FACTORIAL HepG2 Assay for human Estrogen Receptor alpha (ERa) (AID 2282970; active = hit-call score of the fitted dose curve at least 0.9, where 1 is the maximum). Conditions: HepG2 Attagene TRANS ERa GAL4 reporter, mRNA. The method, boiled down: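 Transfected HepG2 cells carrying GAL4-UAS-driven reporter units were dosed for 24 hours. Total RNA was reverse-transcribed, reporter sequences PCR-amplified, FAM-labelled, HpaI-digested and resolved by capillary electrophoresis. Increases over DMSO control defined activity.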
Sequence of Estrogen receptor (Homo sapiens) (P03372 whole entry, looked up, the tested form may be a part): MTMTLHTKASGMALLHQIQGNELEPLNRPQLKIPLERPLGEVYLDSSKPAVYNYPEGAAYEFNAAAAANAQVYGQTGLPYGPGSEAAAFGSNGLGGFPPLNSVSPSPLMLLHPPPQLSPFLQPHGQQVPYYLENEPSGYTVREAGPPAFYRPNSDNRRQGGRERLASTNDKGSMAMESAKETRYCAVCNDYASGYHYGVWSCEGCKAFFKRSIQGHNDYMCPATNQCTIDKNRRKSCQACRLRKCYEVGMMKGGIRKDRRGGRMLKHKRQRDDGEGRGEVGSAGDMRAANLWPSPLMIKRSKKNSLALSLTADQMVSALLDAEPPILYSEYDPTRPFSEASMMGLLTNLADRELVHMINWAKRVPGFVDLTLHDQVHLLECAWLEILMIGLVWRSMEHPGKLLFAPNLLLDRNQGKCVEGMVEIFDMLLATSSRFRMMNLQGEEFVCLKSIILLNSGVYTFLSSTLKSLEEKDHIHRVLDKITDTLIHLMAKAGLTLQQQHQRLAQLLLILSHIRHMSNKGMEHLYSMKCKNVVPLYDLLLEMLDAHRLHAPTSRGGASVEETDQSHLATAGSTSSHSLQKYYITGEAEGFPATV

Assay [16] concerns the target Steroid hormone receptor ERR1 (Homo sapiens) (UniProt P11474). Description: ATG_ERRa_TRANS: Attagene TRANS-FACTORIAL HepG2 Assay for human Estrogen-Related Receptor alpha (ERRa) (AID 2282971; active = hit-call score of the fitted dose curve at least 0.9, where 1 is the maximum). As to conditions: HepG2 Attagene TRANS reporter, ERRa transactivation. An outline of the steps: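 HepG2 cells were transiently transfected with multiple GAL4-UAS reporter units, then dosed with compound for 24 h. Total RNA was reverse-transcribed, reporter cDNA PCR-amplified and fluorescently labelled, and fragments resolved by capillary electrophoresis; induction was compared with DMSO.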

Assay [17] in a line: ATG_M_19_TRANS: Attagene TRANS-FACTORIAL HepG2 Assay for M19 Transcription Factor (Internal Marker) (AID 2282974; active = hit-call score of the fitted dose curve at least 0.9, where 1 is the maximum). Conditions: HepG2 Attagene TRANS-FACTORIAL M19 internal marker reporter. The method, boiled down: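 24 h chemical exposure of transiently transfected HepG2 (MRTU library). RNA → oligo(dT) RT → PCR → 6-FAM labelling → HpaI cut → CE fluorescence. Positive-direction fit vs DMSO baseline; background internal-marker readout.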

Assay [18] in a line: ATG_GAL4_TRANS: Attagene TRANS-FACTORIAL HepG2 Assay for GAL4 (Internal Marker) (AID 2282976; active = hit-call score of the fitted dose curve at least 0.9, where 1 is the maximum). As to conditions: HepG2 Attagene TRANS GAL4 internal marker reporter. An outline of the steps: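 Fluorescence from capillary electrophoresis of labelled RT-PCR products quantifies reporter mRNA induction after 24 h dosing of HepG2 cells carrying transfected GAL4-UAS reporter transcription units. Vehicle DMSO serves as baseline.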

Sequence of Transcription factor Sp1 (Homo sapiens) (P08047 whole entry, looked up): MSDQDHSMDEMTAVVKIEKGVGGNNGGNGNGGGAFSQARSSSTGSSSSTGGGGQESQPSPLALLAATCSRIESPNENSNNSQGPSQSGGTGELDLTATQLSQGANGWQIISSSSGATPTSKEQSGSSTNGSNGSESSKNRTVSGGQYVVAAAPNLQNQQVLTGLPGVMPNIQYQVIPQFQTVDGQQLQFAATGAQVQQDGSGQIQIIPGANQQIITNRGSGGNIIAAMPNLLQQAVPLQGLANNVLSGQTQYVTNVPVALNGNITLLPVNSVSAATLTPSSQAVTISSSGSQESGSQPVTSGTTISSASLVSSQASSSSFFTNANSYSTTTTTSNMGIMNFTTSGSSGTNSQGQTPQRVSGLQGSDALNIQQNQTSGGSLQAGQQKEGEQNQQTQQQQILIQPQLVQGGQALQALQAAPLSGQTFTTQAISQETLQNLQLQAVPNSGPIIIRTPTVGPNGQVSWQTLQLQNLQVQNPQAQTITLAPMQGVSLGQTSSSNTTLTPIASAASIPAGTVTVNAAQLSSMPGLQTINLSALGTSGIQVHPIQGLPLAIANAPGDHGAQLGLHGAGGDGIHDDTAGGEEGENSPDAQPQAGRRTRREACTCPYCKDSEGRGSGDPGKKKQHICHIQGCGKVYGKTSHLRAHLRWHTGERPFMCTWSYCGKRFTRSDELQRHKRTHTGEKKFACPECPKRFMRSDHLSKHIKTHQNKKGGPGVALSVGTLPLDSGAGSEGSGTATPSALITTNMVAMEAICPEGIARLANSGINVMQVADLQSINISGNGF
Sequence of Nuclear receptor subfamily 1 group I member 3 (Homo sapiens) (Q14994 whole entry, looked up, the tested form may be a part): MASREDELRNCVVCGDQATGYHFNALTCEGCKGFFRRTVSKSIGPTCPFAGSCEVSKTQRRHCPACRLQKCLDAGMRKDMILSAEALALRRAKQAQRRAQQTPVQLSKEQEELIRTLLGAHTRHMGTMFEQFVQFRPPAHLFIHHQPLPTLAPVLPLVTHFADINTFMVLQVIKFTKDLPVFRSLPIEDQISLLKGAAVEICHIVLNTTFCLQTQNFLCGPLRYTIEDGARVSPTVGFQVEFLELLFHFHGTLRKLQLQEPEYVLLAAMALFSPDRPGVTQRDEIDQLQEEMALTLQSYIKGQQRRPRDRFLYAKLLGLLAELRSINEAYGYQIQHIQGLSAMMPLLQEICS
Sequence of Paired box protein Pax-6 (Homo sapiens) (P26367 whole entry, looked up): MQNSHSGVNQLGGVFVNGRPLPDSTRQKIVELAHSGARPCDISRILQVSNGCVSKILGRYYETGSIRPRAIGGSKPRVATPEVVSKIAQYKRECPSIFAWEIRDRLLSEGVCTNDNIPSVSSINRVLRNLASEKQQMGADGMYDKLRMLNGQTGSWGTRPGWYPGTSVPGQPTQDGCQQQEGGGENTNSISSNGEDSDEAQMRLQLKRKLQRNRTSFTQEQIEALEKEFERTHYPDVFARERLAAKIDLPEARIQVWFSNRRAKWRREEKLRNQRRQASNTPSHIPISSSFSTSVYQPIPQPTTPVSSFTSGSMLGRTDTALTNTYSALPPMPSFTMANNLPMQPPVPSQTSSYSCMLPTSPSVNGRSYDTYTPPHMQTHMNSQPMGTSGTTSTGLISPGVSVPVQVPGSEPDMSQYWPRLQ
Sequence of Signal transducer and activator of transcription 3 (Homo sapiens) (P40763 whole entry, looked up): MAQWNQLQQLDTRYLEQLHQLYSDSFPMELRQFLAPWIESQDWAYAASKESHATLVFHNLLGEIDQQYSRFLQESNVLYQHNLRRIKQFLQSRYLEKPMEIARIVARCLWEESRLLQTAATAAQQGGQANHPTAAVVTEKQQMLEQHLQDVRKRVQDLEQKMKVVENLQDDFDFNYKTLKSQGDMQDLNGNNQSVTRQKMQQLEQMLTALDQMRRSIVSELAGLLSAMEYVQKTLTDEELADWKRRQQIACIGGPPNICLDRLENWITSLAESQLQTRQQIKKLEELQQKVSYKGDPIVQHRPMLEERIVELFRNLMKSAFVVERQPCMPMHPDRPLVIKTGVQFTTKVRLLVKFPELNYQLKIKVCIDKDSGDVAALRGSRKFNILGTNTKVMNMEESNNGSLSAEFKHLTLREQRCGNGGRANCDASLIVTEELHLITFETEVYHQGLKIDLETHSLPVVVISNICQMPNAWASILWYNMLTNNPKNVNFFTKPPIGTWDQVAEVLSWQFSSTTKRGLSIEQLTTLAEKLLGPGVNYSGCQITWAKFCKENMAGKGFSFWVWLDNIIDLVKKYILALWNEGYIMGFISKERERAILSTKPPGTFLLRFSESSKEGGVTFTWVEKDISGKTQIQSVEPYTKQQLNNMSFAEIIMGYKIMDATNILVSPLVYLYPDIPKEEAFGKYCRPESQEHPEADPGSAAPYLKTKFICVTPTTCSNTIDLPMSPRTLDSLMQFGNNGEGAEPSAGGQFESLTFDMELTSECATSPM
Sequence of Steroid hormone receptor ERR1 (Homo sapiens) (P11474 whole entry, looked up, the tested form may be a part): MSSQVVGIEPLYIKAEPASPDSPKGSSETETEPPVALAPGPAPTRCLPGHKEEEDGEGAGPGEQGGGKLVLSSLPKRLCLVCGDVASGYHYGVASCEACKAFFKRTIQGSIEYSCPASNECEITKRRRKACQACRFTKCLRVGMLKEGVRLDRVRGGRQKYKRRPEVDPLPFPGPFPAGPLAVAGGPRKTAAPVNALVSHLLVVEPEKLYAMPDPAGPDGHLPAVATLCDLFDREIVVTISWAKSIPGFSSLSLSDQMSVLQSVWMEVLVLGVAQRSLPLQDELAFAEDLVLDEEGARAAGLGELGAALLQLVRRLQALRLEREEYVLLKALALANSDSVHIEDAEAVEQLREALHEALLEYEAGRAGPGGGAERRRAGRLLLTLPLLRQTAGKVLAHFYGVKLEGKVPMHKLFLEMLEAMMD

Broadly, the AC50 is the concentration at which the activity in the assay is half-maximal. With `COC(C)CCO` (stereo unspecified), the result in assay [1], in assay [3], in assay [4], in [5], in assay [6] and in assay [7] was inactive. The molecule was called inactive in [9], in assay [10], in assay [12] and in assay [13]. The AC50 in assay [2] was 26.6 µM (active); in [8], 187 µM (active); in assay [11] it was 65.3 µM (active).
With `OCCOCCOCCOCCO`, the molecule was called inactive in [1], in assay [3], in [6], in [7], in assay [14] and in [8]. Moreover, the result in assay [9], in assay [10], in assay [15] and in assay [13] was inactive. For the same molecule, the AC50 in [2] is 29.4 µM (active).
`CC(C)(C)c1n[nH]c(=S)n(N)c1=O`: the result in assay [1], in assay [4], in assay [6], in assay [7], in assay [14] and in assay [8] was inactive. Further, the call in assay [9], in assay [10], in assay [11], in assay [12], in [15] and in assay [16] was inactive. Besides, the call in assay [13] and in assay [17] was inactive. Also, in assay [2], the AC50 is 44.2 µM (active).
Regarding `CCCCCCOC(=O)CCCCC`, the molecule was called inactive in assay [1], in [2], in assay [3], in [5], in assay [6] and in assay [7]. Also, the molecule was classed as inactive in assay [8], in assay [9], in assay [11], in assay [13], in assay [17] and in assay [18].
Take `CCCc1ccccc1O`: the outcome in assay [1], in assay [3], in assay [5], in [6], in assay [7] and in assay [14] was inactive. The result in assay [8], in assay [9], in assay [10], in assay [11], in assay [12] and in assay [13] was inactive. Also, the call in assay [18] was inactive. For the same molecule, in assay [2], the AC50 is 56 µM (active).
As for `O=C1c2ccccc2C(=O)N1SC1CCCCC1`, the result in assay [1], in assay [3], in assay [6], in assay [14], in assay [8] and in assay [11] was inactive. In addition, the molecule was called inactive in [12], in assay [17] and in assay [18]. For the same molecule, the AC50 is 148 µM (active) in assay [2]; 59.1 µM (active) in assay [5]; 145 µM (active) in assay [7]; 60.1 µM (active) in assay [9]; 144 µM (active) in assay [10]; 46 µM (active) in assay [15]. Moreover, in [13], the AC50 is 26.5 µM (active).
